Measurements published in PubChem BioAssay (NCATS).
Records with an inconclusive call do not appear. Calls of active or inactive are those of the source. The call rests on the fitted dose curve; in most records, active means well fitted curve in the direction sought with a large enough effect; inconclusive means small, poorly fitted or top-dose-only effect, or another doubt; inactive means no such curve, though single readings can be large or run the other way. Numbered stars: 1 amine (or outer) side, 2 acyl side, 3 side chain; on linkers, the order of the positions; unused ones are H or OH. Bridge positions count the residues as written; N and C are the ends. Square brackets hold non-standard residues; d marks the D form. Peptide text beside a SMILES is read from it. I, II: the chains in the order shown. Actinocin(9to1) = Cc1c2oc3c(C)ccc(C(=O)[*:1])c3nc-2c(C(=O)[*:2])c(N)c1=O; NMeV = CN[C@H](C(=O)O)C(C)C; Sar = CNCC(=O)O

These compounds were tested against Protein phosphatase 1D (Homo sapiens) (UniProt O15297) (assay: Rhodamine-PBP qHTS Assay for Modulators of WT P53-Induced Phosphatase 1 (WIP1) (AID 1347425)). Details: recombinant WIP1, Rhodamine-PBP phosphate fluorescence, real-time; series mostly up to 57.5 µM.
Protein phosphatase 1D (Homo sapiens), sequence (O15297 whole entry, looked up): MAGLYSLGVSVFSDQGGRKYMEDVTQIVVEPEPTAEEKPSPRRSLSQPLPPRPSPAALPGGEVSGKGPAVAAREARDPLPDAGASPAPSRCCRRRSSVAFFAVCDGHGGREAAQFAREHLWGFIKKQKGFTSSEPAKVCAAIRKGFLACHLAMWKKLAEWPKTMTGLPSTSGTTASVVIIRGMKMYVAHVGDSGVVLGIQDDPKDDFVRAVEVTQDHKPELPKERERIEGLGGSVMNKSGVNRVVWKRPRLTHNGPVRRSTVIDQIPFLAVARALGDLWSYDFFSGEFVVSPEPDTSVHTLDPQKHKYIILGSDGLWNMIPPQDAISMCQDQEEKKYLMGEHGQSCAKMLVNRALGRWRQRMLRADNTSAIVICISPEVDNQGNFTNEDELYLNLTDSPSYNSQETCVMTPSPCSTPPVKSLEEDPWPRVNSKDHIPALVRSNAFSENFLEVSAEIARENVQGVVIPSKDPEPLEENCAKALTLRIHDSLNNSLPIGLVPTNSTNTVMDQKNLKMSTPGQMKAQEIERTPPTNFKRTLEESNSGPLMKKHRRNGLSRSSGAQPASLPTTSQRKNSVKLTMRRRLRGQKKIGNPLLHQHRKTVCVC
Method in brief: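 WIP1 (5 nM final) was preincubated with compound for 1 hour at room temperature. It then dephosphorylated 10 uM VEPPL-pS-QETFS peptide in Tris-HCl pH 7.5 with 30 mM MgCl2. Released Pi was detected by 10 uM Rh-PBP fluorescence (ex 525/em 598 nm) read at 1-min intervals for 11 min, as delta f1 - f0.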
In the case of `CCCOC(C(=O)OC1CCN(C)CC1)(c1ccccc1)c1ccccc1`, the outcome is reported as “inactive”.
With `Cc1ccc(Nc2c(F)cccc2Cl)c(CC(=O)O)c1` the outcome was “inactive”.
In the case of `C[n+]1c2cc(N)ccc2cc2ccc(N)cc21` (tested in a mixture with another compound), the outcome is reported as “inactive”.
In the case of `COc1ccc(OC)c(C(O)CNC(=O)CN)c1` (stereo not given), the outcome is reported as “inactive”.
`C[C@H]1C[C@H]2[C@@H]3CCC4=CC(=O)C=C[C@]4(C)[C@@]3(Cl)[C@@H](O)C[C@]2(C)[C@@]1(O)C(=O)CO` was tested, and the outcome was “inactive”.
`CC1=C(C(=O)OC(C)C)C(c2cccc([N+](=O)[O-])c2)C(C(=O)OC2CN(C(c3ccccc3)c3ccccc3)C2)=C(N)N1` (stereo not given) was tested, and the outcome was “inactive”.
For `Cc1c2oc3c(C)ccc(C(=O)N[C@@H]4C(=O)N[C@H](C(C)C)C(=O)N5CCC[C@H]5C(=O)N(C)CC(=O)N(C)[C@@H](C(C)C)C(=O)O[C@@H]4C)c3nc-2c(C(=O)N[C@@H]2C(=O)N[C@H](C(C)C)C(=O)N3CCC[C@H]3C(=O)N(C)CC(=O)N(C)[C@@H](C(C)C)C(=O)O[C@@H]2C)c(N)c1=O` (I: T[dV]P[Sar][NMeV] / II: T[dV]P[Sar][NMeV]; ester I:1-I:C, II:1-II:C; linker I:N-II:N via Actinocin(9to1)), the outcome was “inactive”.
For `CC(C)(C)NC(=O)[C@@H]1CN(Cc2cccnc2)CCN1C[C@@H](O)C[C@@H](Cc1ccccc1)C(=O)N[C@H]1c2ccccc2C[C@H]1O`, the outcome was “inactive”.
For `CCC(=O)c1c(O)cc(O)cc1O`, the outcome was “inactive”.
With `COc1ccc(CN2CCN(C(c3ccc(F)cc3)c3ccc(F)cc3)CC2)c(OC)c1OC` the outcome was “inactive”.
